Columns and labels:
Test in all cases: PBM binding z-score (relative to random genomic background probes); higher = stronger binding; sequences stand for … in GC…GCGATTGACAGCGTAGAATGAAGG
[1] = test system: PPARg:RXRa DBDmut IVT, anti-RXR (DBD mutation: RXRa K156A/R161A, NR concentration 270 nM, RXRa partner concentration 90 nM)
Method in brief: (§1)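 Binding z-scores were set against random background probes. The data came from custom Agilent 4×180K protein-binding microarrays carrying double-stranded probes with 34-nt variable regions, incubated 1 h with ligand-free nuclear receptor dimers. Partner-specific antibodies detected binding, and scanned fluorescence was regression-normalized.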

[2] = test system: PPARg:RXRa IVT, anti-PPARg (NR concentration 270 nM, RXRa partner concentration 90 nM)
Method in brief: as §1

[3] = test system: PPARg DBDmut:RXRa IVT, anti-PPARg (DBD mutation: PPARg1 K132A/R137A, NR concentration 270 nM, RXRa partner concentration 90 nM)
Method in brief: as §1

[4] = test system: PPARg DBDmut IVT, anti-PPARg (DBD mutation: PPARg1 K132A/R137A, NR concentration 270 nM)
Method in brief: as §1

[5] = test system: PPARg homodimer (NR concentration 180 nM)
Method in brief: as §1

[6] = test system: PXR:RXRa (NR concentration 270 nM, RXRa partner concentration 90 nM)
Method in brief: as §1

[7] = test system: PXR homodimer (NR concentration 270 nM)
Method in brief: as §1

[8] = test system: RARa:RXR (NR concentration 270 nM, RXRa partner concentration 90 nM)
Method in brief: as §1

[9] = test system: RARa homodimer (NR concentration 270 nM)
Method in brief: as §1

[10] = test system: RARb:RXRa (NR concentration 270 nM, RXRa partner concentration 90 nM)
Method in brief: as §1

Sequence	PBM binding z-score [1]	PBM binding z-score [2]	PBM binding z-score [3]	PBM binding z-score [4]	PBM binding z-score [5]	PBM binding z-score [6]	PBM binding z-score [7]	PBM binding z-score [8]	PBM binding z-score [9]	PBM binding z-score [10]
GCTCGGAGGACAAGGTCTGAGCTTTGTCCGTAGA	-0.275	-0.493	-0.968	-1.01	-0.929	-0.656	-0.919	-0.399	-1.72	0.963
TAGCCTAGGTCATGGGCGAGTATACCACGCGAAC	1.54	3.26	0.096	-0.639	0.74	1.53	-0.407	2.3	-0.782	3.91
GTGACTGGGGCATCAGCAGGTTACCATAACTTAA	4.3	4.9	0.566	0.266	0.222	0.254	0.042	0.669	-0.0196	1.09
CGAACGCGGGCATGAGTTGATAGCAAATGCCGAT	-0.0191	-0.364	-0.145	-0.957	-0.435	-0.69	-0.265	-0.878	-0.807	-0.0245
TTACCAAAGTGAGCTGAGGTCGTTGATCCAACTC	-0.795	-0.309	-0.436	-0.706	-0.866	2.11	0.201	1.44	-1.13	0.34
ATCTTTAGGTAACAAGTTCAGTGAAAGAGAGGAC	2.13	1.75	1.64	1.45	1.33	1.95	1.87	1.32	1.15	1.85
TCGAGTAGGTTAGTCGGGGCATTCACCCAACATA	2.26	1.7	-0.581	-0.56	0.252	0.243	-0.193	0.377	0.343	0.447
CTACCAAGCTGAACAAGGTCGTTGATTACTATTC	0.107	-0.452	0.163	0.158	0.308	1.39	1.02	1.31	0.561	0.523
CGAACTAGGTCAGAACAAGACAGTGAAGGATGAT	7.36	7.43	2.55	1.93	1.19	0.244	0.276	0.614	0.172	2.85
GGAACGAGGGCACGTTGATAGCAGAGTTTGATGG	4.33	3.73	0.361	-0.223	-0.0757	0.508	-0.125	0.282	-0.225	2.37
GCTTGTAGATCAAGGTTAAGAGAGACTAAGCTAA	1.35	1.01	0.118	-0.183	0.193	0.187	-0.0843	0.668	-0.213	0.688
CCGTACGGGTCACTGACAGGTTATAGCATTTGGA	1.03	2.52	-0.133	-0.747	1.58	3.74	-0.0858	4.79	0.0778	4
ATATGTAGGTTACATCCGGGTCATTCATGCTATG	7.49	7.53	5.06	3.54	3.61	3.79	1.66	3.83	1.2	2.23
GCATACAGGTGAAACGCAGGTAACTCAGGGTGGC	3.57	1.78	-0.446	-0.192	-0.115	-0.254	-0.513	0.243	-0.373	0.744
TAGCCTAGGTCATTCAGGTGCCAGTATAGAAAGC	1.57	2.83	0.483	-0.0925	1.13	2.17	0.327	2.34	-0.175	3.6
AGAACGAGGGCACTGAGTTGATAGCACGGGTGGC	3.56	2.9	0.453	0.196	0.00559	1.21	4.15	0.453	-0.261	2.09
ATCGAAAGGTCGAAGGCGAGTATACCCACCCGAA	-0.0271	1.19	0.286	0.268	1.03	2.14	-0.132	2.87	0.519	3.57
AGAACGAGGGCACGCTGAGTTGATAGAAGAGTAG	3.93	3.46	0.756	0.00527	0.193	1.28	-0.0963	0.661	-0.807	2.31
AATCCAGGGTCATCGTAGGCCAGAGTACGCACAG	2.54	4.33	1.57	0.689	2.41	5.14	0.854	5.49	1.2	4.32
